High-throughput results from PubChem.
Only some compounds are listed: those with a hit (about 11% of all), similar ones and a draw of the others.
USP30 block = human USP30 deubiquitinase inhibition. Q70CQ3. inhibition, % at 25 µM. purified USP30, Ub-rhodamine cleavage fluorescence. actives 5.3% (n = 47,000)
USP17 inh = human USP17-like deubiquitinase inhibition; A8MUK1; purified USP17, Ub-rhodamine cleavage fluorescence, 3 h; inhibition, % at 50 µM; actives 6.5% (n = 47,000)
Target sequence (A8MUK1 whole entry, looked up): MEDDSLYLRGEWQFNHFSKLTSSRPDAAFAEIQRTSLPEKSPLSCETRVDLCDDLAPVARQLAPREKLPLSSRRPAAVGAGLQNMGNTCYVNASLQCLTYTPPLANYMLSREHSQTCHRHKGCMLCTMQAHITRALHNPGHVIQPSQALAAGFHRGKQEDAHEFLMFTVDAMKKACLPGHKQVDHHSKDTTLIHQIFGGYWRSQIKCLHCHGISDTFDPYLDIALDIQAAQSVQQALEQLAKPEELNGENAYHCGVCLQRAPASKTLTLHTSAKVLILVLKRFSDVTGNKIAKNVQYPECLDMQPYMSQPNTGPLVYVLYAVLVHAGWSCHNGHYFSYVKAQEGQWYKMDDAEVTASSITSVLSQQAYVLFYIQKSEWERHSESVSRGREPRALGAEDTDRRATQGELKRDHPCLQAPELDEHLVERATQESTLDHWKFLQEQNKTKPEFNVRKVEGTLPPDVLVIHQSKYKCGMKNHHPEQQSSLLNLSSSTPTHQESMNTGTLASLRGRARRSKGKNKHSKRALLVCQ
OTUD3 block = inhibitors of human OTUD3 deubiquitinase; actives 0.7% (n = 47,000); Q5T2D3; inhibition, % at 25 µM; purified OTUD3, Ub-rhodamine fluorescence, 2 h; AID 1645858
USP28 inh = human USP28 deubiquitinase inhibition; Q96RU2; purified USP28, Ub-rhodamine cleavage fluorescence, 30 min; inhibition, % at 25 µM; actives 3% (n = 47,000); AID 1645857
* marks the source's active call; other numbers are inactive results; i = inactive; . = no result given. No stated cut-off is given here; in the data, active means inhibition above about 30%; inactive means the rest.

SMILES	USP30 block	USP17 inh	OTUD3 block	USP28 inh
CO[C@@H]1C[C@@H](C[C@H]2CC[C@H](C)[C@H]([C@@H](C)C(=O)O)O2)O[C@]2(O[C@](C)([C@H]3CC[C@@](C)([C@@H]4O[C@@H]([C@H]5O[C@@](O)(CO)[C@H](C)C[C@@H]5C)C[C@@H]4C)O3)C[C@H]2C)[C@@H]1C	34*	17	10	20
Cc1cccc(CN2C[C@@H](c3ccc(F)c(F)c3)[C@@]3(COCCC(=O)N3)C2)n1	4	12	5	6
Fc1ccc(CN2CCc3nc4cccnc4cc3C2)cc1	i	-175	-212	-269
CC(C)C12CN3CC(C(C)C)(CN(C1)C3c1ccccn1)C2O (centres undefined)	13	39*	0	19
CC(=O)O[C@H]1[C@]2(O)C[C@]34SS[C@](CO)(C(=O)N3[C@@H]2C[C@@]12O[C@@H](C)C(C)(C)C2=O)N(C)C4=O	63*	-33	12	-2
c1cncc(CN2CCCC3(COCCN(CC4CC4)C3)C2)c1 (centres undefined)	0	-10	4	5
COc1cccc(C2SCC(=O)Nc3c2c(C)nn3-c2nc(C)cc(C)n2)c1 (centres undefined)	-11	-5	-4	-13
O=C(Nc1nc2ccccc2s1)c1cccn(Cc2ccc(Cl)cc2)c1=O	-17	7	-4	-13
O=C(CN1CCN(CCO)CC1)Nc1ccc(Cl)cc1C(=O)c1ccccc1	1	2	0	4
Cc1ccc(C)c(Cn2cccc(C(=O)Nc3ccccn3)c2=O)c1	19	9	15	34*
CC(C)=CCCC1(C)C=Cc2c(O)c3c(c(CC=C(C)C)c2O1)OC12C(=CC4CC1C(C)(C)OC2(C/C=C(/C)C(=O)O)C4=O)C3=O (centres undefined)	71*	89*	69*	82*
CN=C(N)NCCC/C=C/CCC[C@H](C)C[C@H](C)C1OC(=O)C(C)C(O)/C=C/C(C)C(O)CC(O)C(C)C(O)CCC(C)C(O)CC2(O)OC(CC(OC(=O)CC(=O)O)CC(O)CC(O)C(C)C(O)/C=C/C=C/C1C)CC(O)C2O (some centres undefined)	11	32*	-14	34*
CCOC(=O)c1c(C)n(C2CC2)c2ccc(OC)cc12	-8	5	10	37*
COc1ccccc1C1SCC(=O)Nc2c1c(C)nn2-c1nc(C)cc(C)n1 (centres undefined)	1	0	-4	-11
CC[C@@]1([C@@H]2O[C@@H]([C@H]3O[C@@](O)(CO)[C@H](C)C[C@@H]3C)C[C@@H]2C)CC[C@H]([C@]2(C)CC[C@]3(C[C@H](O)[C@@H](C)[C@@H]([C@@H](C)[C@@H](O)[C@H](C)C(=O)O)O3)O2)O1	-13	-77	-16	-20
COc1cc(C2SCC(=O)Nc3c2c(-c2ccccc2)nn3-c2ccccc2)cc(OC)c1OC (centres undefined)	-1	7	15	77*
CC(C)NC(=O)C1=NOC2(CCCNC2)C1 (centres undefined)	6	-23	0	-1
O=C(Nc1ccccn1)c1c(O)c2ccccc2n(Cc2ccccc2)c1=O	12	14	0	-1
O=C(NCC1CCCO1)c1cc2cccnc2n(Cc2ccccc2F)c1=O (centres undefined)	-187	-38	-47	-45
COc1cc(C2SCC(=O)Nc3c2c(=O)[nH]n3C2CCCCCC2)cc(OC)c1OC (centres undefined)	-2	-12	-6	-12
NC1(c2nnnn2-c2ccccc2)CCCCC1	.	7	7	.
O=C1CSC(c2ccc(Cl)cc2)c2c(-c3ccccc3)nn(-c3ccccc3)c2N1 (centres undefined)	32*	5	4	43*
CN1[C@@H]2Cc3ccccc3[C@H]1C[C@@H](NC(=O)Nc1ccccn1)C2	-7	-7	-9	-12
Cn1c(=O)[nH]c2nncnc2c1=O	-15	73*	-12	1
O=C(C1CCC1)N1c2ccccc2[C@@H]2CNCC[C@H]21	1	-43	-1	-3
SMILES	USP30 block	USP17 inh	OTUD3 block	USP28 inh
Cc1cc(C)nc(-n2nc(C)c3c2NC(=O)CSC3c2ccccc2F)n1 (centres undefined)	87*	37*	16	2
Cc1nn(Cc2ccccc2)c(C)c1C(=O)NC1CCCc2ccccc21 (centres undefined)	54*	0	-1	-4
CN1C(=O)[C@@]23CC4=CC=C[C@H](O)C4N2C(=O)[C@]1(CO)SS3 (some centres undefined)	35*	-27	5	-13
COc1ccc(-c2cc([C@H]3CN4CC[C@H]3C[C@@H]4CO)n(C)n2)cc1	12	4	7	4
O=C(NCc1cccnc1)c1cccn(Cc2ccc(Cl)cc2)c1=O	32*	7	7	14
COc1cccc2c1NC(=O)C21CCN(C(=O)Nc2cccc(C)c2)CC1	3	54*	-6	0
Cc1cc2c(cc1O)[C@@]1(C)CC[C@@](O)(O2)C1(C)C	11	3	-2	3
Cc1cc(CN2CC[C@H]3O[C@H](C(=O)N4CCCCO4)CC[C@H]32)no1	-14	-34	-13	-17
CC1=C(O)C(=O)C=C2C1=CC=C1[C@@]2(C)CC[C@@]2(C)[C@@H]3C[C@](C)(C(=O)O)CC[C@]3(C)CC[C@]12C	-58	54*	26	64*
C[C@@H]1O[C@@H](O[C@H]2CC[C@]3(C=O)[C@H]4CC[C@]5(C)[C@@H](c6ccc(=O)oc6)CC[C@]5(O)[C@@H]4CC[C@]3(O)C2)[C@H](O)[C@H](O)[C@H]1O[C@@H]1O[C@H](CO)[C@@H](O)[C@H](O)[C@H]1O	8	-3	-9	-7
CCc1ccc(OCC(=O)N2CCN(Cc3ccncc3)CC2)cc1	10	-1	8	4
COc1ccc(C2(CCNCc3ccc(Cl)cc3)CCOC(C)(C)C2)cc1 (centres undefined)	34*	3	5	9
C[C@@H]1C[C@@H]([C@H](O)CC2CC(=O)NC(=O)C2)C(=O)[C@@H](C)C1	9	1	-2	-3
CN1C(=O)C23SSC1(CO)C(=O)N2C1Nc2ccccc2C1(C12c4ccccc4NC1N1C(=O)C4(CO)SSC1(C(=O)N4C)C2O)C3O (centres undefined)	9	-32	15	15
O=C1c2c(O)c(Cl)cc3c2[C@@]2(Oc4cc(Cl)c(O)c5c4[C@]3(O2)[C@@H]2O[C@@H]2C5=O)[C@@H]2O[C@H]12	6	76*	84*	78*
C[C@@H]1CC[C@@]2(OC1)O[C@H]1C[C@H]3[C@@H]4CC=C5C[C@@H](O[C@@H]6O[C@@H](CO)[C@@H](O[C@@H]7O[C@@H](C)[C@H](O[C@@H]8O[C@@H](C)[C@H](O)[C@H](O)[C@H]8O)[C@H](O)[C@H]7O)[C@H](O)[C@@H]6O[C@@H]6O[C@@H](C)[C@H](O)[C@H](O)[C@H]6O)CC[C@]5(C)[C@H]4CC[C@]3(C)[C@H]1[C@@H]2C	96*	55*	12	38*
CCC(=O)CCCCC[C@@H]1NC(=O)[C@H]2CCCCN2C(=O)[C@H]([C@@H](C)CC)NC(=O)[C@H](Cc2cn(OC)c3ccccc23)NC1=O	0	36*	0	13
